The source of these data is PubChem BioAssay AID485341 (National Center for Advancing Translational Sciences (NCATS), 2010).

Structures are written as SMILES. Hit rate of the full screen: of about 330,000 compounds, about 1,700 (0.52%) were called active. The call rests on the fitted dose curve; in most records, active means well fitted inhibition curve with a large enough effect; inconclusive means small, poorly fitted or top-dose-only effect; inactive means no such curve, though single readings can be large or run the other way. For the sample, actives were picked, then their nearest neighbours and some compounds at random.
Potency means the concentration at half of the fitted maximal effect.

Beta-lactamase (Escherichia coli (strain K12)), sequence (P00811 whole entry, looked up): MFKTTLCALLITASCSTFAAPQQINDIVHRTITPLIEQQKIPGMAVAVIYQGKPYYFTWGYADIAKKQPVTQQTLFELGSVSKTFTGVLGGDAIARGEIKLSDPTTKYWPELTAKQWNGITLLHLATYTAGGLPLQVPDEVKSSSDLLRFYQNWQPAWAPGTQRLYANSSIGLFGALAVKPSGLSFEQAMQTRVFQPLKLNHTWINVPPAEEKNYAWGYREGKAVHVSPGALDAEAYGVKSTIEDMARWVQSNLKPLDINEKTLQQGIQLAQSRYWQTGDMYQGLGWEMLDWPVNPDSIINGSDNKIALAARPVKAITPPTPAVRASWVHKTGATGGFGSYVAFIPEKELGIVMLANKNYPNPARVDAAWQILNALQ

The test has as its target Beta-lactamase (Escherichia coli (strain K12)) (UniProt P00811). Kind of test: qHTS Inhibitors of AmpC Beta-Lactamase (assay without detergent). Further: nearly all actives have a fitted effect of over 20% in size. The conditions noted are these: AmpC nitrocefin hydrolysis, absorbance 480 nm, 0.0001% Triton; series mostly up to 57.1 µM; activity change, negative = inhibition: at the top concentration. Summed up: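 20 mM phosphate pH 7.0 + 0.01% (detergent screen) or 0.0001% Triton X-100; 5.3 nM AmpC reagent; cpd preinc 15 min RT; nitrocefin (800 uM stock) to start; A480 q20 s × 4 min; Activity was normalised to no-enzyme and no-compound control wells.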
For orientation: Quantitative high-throughput screening tests each substance at several concentrations.
Turning to `O=C(CNC1CCCCC1)NCC1(c2ccccc2)CCCC1`, the “activity change, negative = inhibition” value was -22.1% (inactive).

For the compound `COc1ccc(COC(=O)c2n[nH]c3ccccc23)cc1F`, the “activity change, negative = inhibition” value is -30.2% (inactive).

For `Cc1c(C(=O)N(C)CCc2cnn(C)c2)oc2c(F)cccc12`, the “activity change, negative = inhibition” value is 17.1% (inactive). With `Cc1ccc(NC(=O)CCCNC(=O)c2ccc(Cl)cc2)cc1S(=O)(=O)N1CCCCC1`, the “activity change, negative = inhibition” value was -9.32% (inactive). For the compound `CC(C)(C)OC(=O)C1=C(CO)CS[C@@H]2[C@H](NC(=O)Cc3ccccc3)C(=O)N12`, the “activity change, negative = inhibition” value was -11.7% (inactive). On the same count and under the same terms, in the case of `O=C(CSc1nnc(-c2cccs2)n1Cc1ccccc1)N1CCc2ccccc2C1` it was -10.2% (inactive); in that of `Clc1ccc(Cl)c(Oc2ccc(Oc3nc(Cl)ccc3Cl)cc2)n1`, -11% (inactive); in that of `O=C(CCc1ccccc1F)N1CCN(c2ccccc2)CC1`, 12.6% (inactive). In the case of `COC(=O)C1=C(Nc2ccc(C)cc2)C=C(C)C(C(=O)OC)C1c1ccc(F)cc1` (stereo not given), the “activity change, negative = inhibition” value was -25.5% (inactive). Consider `CSc1ccc(CCNC(=O)CS(=O)(=O)Cc2nc(-c3ccccc3F)oc2C)cc1`, for which the “activity change, negative = inhibition” value was 21.8% (inactive).

Take `O=C(CCCn1c(=O)oc2ccccc21)Nc1cccnc1`: the “activity change, negative = inhibition” value is -14.5% (inactive). The same measure, in the same setting: in the case of `O=S(=O)(c1ccc(Cl)s1)N1CCC2(CC1)OCCO2` it was 2.59% (inactive); in that of `CC(O)c1nc2c(c(=O)n(C)c(=O)n2C)n1C` (stereo not given), -0.321% (inactive). As for `Cc1ccc(C(=O)NNC(=O)c2cc3cc4ccccc4nc3s2)cc1`, the Potency was 22.4 µM (active).

`CC(C)(C)NC(=O)NC(=O)COC(=O)Cc1c(F)cccc1Cl`: the “activity change, negative = inhibition” value is -18% (inactive).

Consider `O=C(CSc1ccccc1)Nc1cccc(S(=O)(=O)N2CCCCC2)c1`, for which the “activity change, negative = inhibition” value was -26.9% (inactive). The same measure, in the same setting: to `O=S(=O)(c1ccc(SCc2ccccc2)nc1)N1CCCCCC1` belongs -28.9% (inactive); to `COC(=O)CCC(=O)N1CCCC(CO)(Cc2ccccc2)C1` (stereo not given), -7.35% (inactive). On the same count and under the same terms, to `O=C1Cc2cc(S(=O)(=O)Nc3cccc(F)c3)ccc2N1` belongs -41.8% (inactive).

`Cc1cc(C)c(OCCN2CC(C)OC(C)C2)c(Br)c1` (stereo not given): the “activity change, negative = inhibition” value was 64.9% (inactive). On to `N#CCC(=O)Nc1ccc(C(=O)OCC(=O)Nc2sc3c(c2C#N)CCCC3)cc1`, for which the Potency was 14.1 µM (active). Take `CC[N+]1(CC)CC2=Cc3ccccc3CC2C1` (stereo not given): the “activity change, negative = inhibition” value is -10.4% (inactive). Take `Cc1ccc(NC(=O)CC2S/C(=N/N=C3\CCCc4ccccc43)NC2=O)cc1` (stereo not given): the Potency is 3.16 µM (active).

For the compound `Cc1ccc(S(=O)(=O)N2CCCC2CO)cc1` (stereo not given), the “activity change, negative = inhibition” value is -11.5% (inactive). Turning to `COc1ccccc1NC(=O)CSc1nnc(Cc2cccn2C)n1-c1ccc(F)cc1`, the Potency was 1.41 µM (active). With `Cn1c2cc(B(O)O)sc2c2cnn(Cc3ccccc3F)c(=O)c21`, the Potency was 2.82 µM (active). On to `C/C(CC(C)C)=N\Oc1nc(C)cc(C)n1`, for which the “activity change, negative = inhibition” value was 2.75% (inactive). In the case of `CCCCn1c(SCC(=O)N2CCCC2=O)nc2cc(S(N)(=O)=O)ccc21`, the “activity change, negative = inhibition” value was 6.34% (inactive).

With `CC(=O)C1C(c2cccc(Oc3ccccc3)c2)NC(=O)NC1(O)C(F)(F)F` (stereo not given), the “activity change, negative = inhibition” value was 6.25% (inactive). `CCC[C@H]1CCCC/C=C\CCCC(=O)OCCN1C(=O)OC(C)(C)C`: the “activity change, negative = inhibition” value was 78.3% (inactive). On the same count and under the same terms, to `COCCN(CCOC)S(=O)(=O)c1ccc(C(=O)Nc2nc3c(s2)CCc2ccccc2-3)cc1` belongs 11.3% (inactive).

As for `O=C(CSc1nnc2ccccn12)c1ccccc1`, the Potency was 44.7 µM (active).

`O=C(NC1CCN(C(=S)NCc2ccco2)CC1)c1ccc(F)cc1`: the “activity change, negative = inhibition” value was -3.96% (inactive). For `CC(C)n1c(=O)c(C=Nc2ccc(Br)cc2)c(O)n(Cc2ccco2)c1=O`, the Potency is 14.1 µM (active). Consider `CCCCn1c(N)c(N(CCOC)C(=O)COc2c(C)cccc2C)c(=O)[nH]c1=O`, for which the “activity change, negative = inhibition” value is -17.2% (inactive). The same measure, in the same setting: in the case of `CCOCCn1[nH]c2ccccc2c1=O` it was -13% (inactive). On the same count and under the same terms, in the case of `COC(=O)[C@@H]1CC(O)CN1C(=O)C12CC3CC(CC(C3)C1)C2` (stereo not given in full) it was -9.8% (inactive). Take `COc1ccccc1CCNC(=O)C(=O)NCCC1CCCCN1S(=O)(=O)c1cccs1` (stereo not given): the “activity change, negative = inhibition” value is -16.3% (inactive). The same measure, in the same setting: to `Cc1ncn2cc(-c3ccc(Cl)cc3Cl)[nH]c(=O)c12` belongs -27.9% (inactive).

`Cn1cccc1/C=C1\SC(=S)N(NC(=O)c2ccc(Cl)cc2)C1=O`: the “activity change, negative = inhibition” value is -37.8% (inactive). For the compound `Cc1ccc2c(c1)C(c1ccccc1)N(C(=O)c1ccc(F)cc1)CC(=O)N2` (stereo not given), the “activity change, negative = inhibition” value was -22.1% (inactive). For `COc1cccc(N(CC(=O)NCc2ccccc2)C(=O)CCC(=O)Nc2nccs2)c1`, the “activity change, negative = inhibition” value was -5.9% (inactive).

Take `COc1ccc(-c2cc(C(=O)N(C)CC(=O)Nc3ccccc3Cl)c3ccccc3n2)cc1OC`: the “activity change, negative = inhibition” value is 86.4% (inactive). Still for that read-out and setting: in the case of `Nc1cc(N2CCCCCC2)c2nonc2c1[N+](=O)[O-]` it was -9.46% (inactive); in that of `CN(C)CCN(Cc1ccccc1)S(=O)(=O)c1csc(C(N)=O)c1`, -8.05% (inactive). As to `CCC(CC)C(=O)N1CC(=O)Nc2ccc(Br)cc2C1c1ccccc1` (stereo not given), the Potency is 0.891 µM (active). Consider `CC(NC(=S)Nc1ccccc1)C(c1cccs1)N1CCOCC1` (stereo not given), for which the “activity change, negative = inhibition” value is 5.27% (inactive).

On to `CCc1ccc(CN(C)C(C)C(=O)Nc2ccc(S(=O)(=O)N3CCCC3)cc2)cc1` (stereo not given), for which the “activity change, negative = inhibition” value is 3.82% (inactive). As to `Cn1c2c(c(=O)n(C)c1=O)C(c1cccc([N+](=O)[O-])c1)Nc1ccccc1O2` (stereo not given), the “activity change, negative = inhibition” value is -8.07% (inactive).

On to `CCOC(=O)c1sc(NC(=O)CSc2nc(O)c(Cc3ccccc3)c(=O)[nH]2)nc1C`, for which the Potency was 15.8 µM (active).
